Common to all, as to assay: NCI-60 one-dose screen, 48 h (100 = growth as untreated, 0 = no growth, -100 = all killed)
For one experiment, the system named is SK-MEL-2 melanoma. To be noted: 10 µM.
Another experiment relates to EKVX NSCLC. The settings on record: 10 µM.
Another experiment concerns SN12C renal. To be noted: 10 µM.
The next experiment concerns UO-31 renal. The settings on record: 10 µM.
A further experiment concerns TK-10 renal. To be noted: 10 µM unless noted.
A further experiment deals with ACHN renal. To be noted: 10 µM.
Another experiment relates to CAKI-1 renal. The settings on record: 10 µM.
The subject of the next experiment is A498 renal. To be noted: 10 µM.
In the next experiment the test system is CCRF-CEM leukemia. The settings on record: 10 µM.
The subject of another experiment is MOLT-4 leukemia. The settings on record: 10 µM.

This is part of a sample that, as a whole, favours compounds with a hit. Of some 83,000 tested, about 20% had one in any assay.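 48-hour exposure, single concentration, 96-well plates; percent growth endpoint where 0 means no net growth. Active: below 10.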 A number with no mark means an inactive call. Calls of active or inactive are those of the source.

Turning to `CCOC(=O)C1OC1c1ccccc1` (stereo not given), the growth was 114% in the experiment with SK-MEL-2 melanoma; 98.4% in the experiment on EKVX NSCLC; 105% with SN12C renal; 89.2% in the experiment with UO-31 renal; 103% with TK-10 renal; 104% with ACHN renal. Also, the growth is 98.6% with CAKI-1 renal, 96.8% in the experiment with A498 renal, 109% with CCRF-CEM leukemia and 107% with MOLT-4 leukemia.
For the compound `CC(C)C(C#N)(C(C)C)C(C)C`, the growth was 98% in the experiment on SK-MEL-2 melanoma; 96.7% in the experiment on EKVX NSCLC; 99.9% with SN12C renal; 81.5% in the experiment with UO-31 renal; 96% with TK-10 renal; 108% in the experiment with ACHN renal. Besides, the growth in the experiment with CAKI-1 renal was 95.6%; in the experiment with A498 renal, 98.3%; in the experiment with CCRF-CEM leukemia, 102%; in the experiment with MOLT-4 leukemia, 104%.
As for `C/C(=C\c1ccc([N+](=O)[O-])cc1)C(=O)O`, the growth in the experiment with SK-MEL-2 melanoma was 110%; in the experiment with EKVX NSCLC it was 94.7%; in the experiment on SN12C renal, 99%; in the experiment on UO-31 renal, 95.3%; in the experiment on TK-10 renal, 105%; in the experiment on ACHN renal it was 98%. Also, the growth is 95.6% with CAKI-1 renal, 81.7% in the experiment with A498 renal, 87.6% in the experiment with CCRF-CEM leukemia and 102% with MOLT-4 leukemia.
With `c1ccc2c(N3CCCCC3)ncnc2c1`, the growth with SK-MEL-2 melanoma is 92.6%; in the experiment with EKVX NSCLC it was 94%; with SN12C renal it was 91.1%; with UO-31 renal, 62.5%; in the experiment with TK-10 renal, 90.9%; in the experiment on ACHN renal, 81.9%. The growth with CAKI-1 renal was 91%; in the experiment on A498 renal it was 106%; in the experiment on CCRF-CEM leukemia it was 93.2%; in the experiment on MOLT-4 leukemia, 91.2%.
As for `Cc1ccc(C(=O)N/N=C/c2ccc3c(c2)OCO3)cc1`, the growth was 90.4% in the experiment with SK-MEL-2 melanoma; 101% with EKVX NSCLC; 96% in the experiment with SN12C renal; 78.2% in the experiment on UO-31 renal; 98% with TK-10 renal; 94.3% in the experiment with ACHN renal. For the same compound, the growth is 93.3% with CAKI-1 renal, 96.6% in the experiment on A498 renal, 84.8% with CCRF-CEM leukemia and 91.2% in the experiment on MOLT-4 leukemia.
Turning to `CCN(CC)CCCC(C)Nc1ccnc(/C=C/c2ccc(Cl)cc2)c1` (stereo not given), the growth with SK-MEL-2 melanoma is -69.4% (active); in the experiment with EKVX NSCLC, 50.5%; in the experiment with SN12C renal it was 61.1%; in the experiment on UO-31 renal, -48.5% (active); in the experiment with TK-10 renal, -38.8% (active); with ACHN renal it was 35.2%. Also, the growth was 18.1% in the experiment with CAKI-1 renal, 22.2% in the experiment on A498 renal, 6.37% (active) in the experiment with CCRF-CEM leukemia and 13.3% with MOLT-4 leukemia.
In the case of `NC(C(=O)O)C(O)c1ccco1` (stereo not given), the growth in the experiment with SK-MEL-2 melanoma is 115%; with EKVX NSCLC, 109%; in the experiment with SN12C renal, 111%; in the experiment with UO-31 renal, 96.6%; in the experiment on TK-10 renal it was 101%; in the experiment with ACHN renal it was 113%. For the same compound, the growth was 97.4% with CAKI-1 renal, 94.5% in the experiment on A498 renal, 94% with CCRF-CEM leukemia and 112% in the experiment on MOLT-4 leukemia.
Regarding `c1ncc2[nH]cnc2n1`, the growth with SK-MEL-2 melanoma was 84.6%; in the experiment with EKVX NSCLC it was 126%; in the experiment with SN12C renal, 97.1%; with UO-31 renal, 83.5%; in the experiment on TK-10 renal, 103%; in the experiment on ACHN renal, 95.1%. Also, the growth is 94.8% with CAKI-1 renal, 79.1% in the experiment on A498 renal, 88.7% with CCRF-CEM leukemia and 80.8% in the experiment on MOLT-4 leukemia.
Regarding `CC1OC(Oc2c(-c3ccc(O)c(O)c3)oc3cc(O)cc(O)c3c2=O)C(O)C(O)C1O` (stereo not given), the growth in the experiment on SK-MEL-2 melanoma is 104%; in the experiment with EKVX NSCLC, 110%; in the experiment on SN12C renal it was 102%; in the experiment with UO-31 renal it was 92.5%; in the experiment on TK-10 renal, 103%; in the experiment on ACHN renal, 113%. The growth in the experiment on CAKI-1 renal was 102%; in the experiment with A498 renal, 99.5%; in the experiment with CCRF-CEM leukemia it was 106%; in the experiment with MOLT-4 leukemia, 108%.
Regarding `O=[N+]([O-])c1ccc(N=Nc2ccccc2)cc1`, the growth in the experiment on SK-MEL-2 melanoma is 94.3%; with EKVX NSCLC, 106%; with SN12C renal, 94.3%; in the experiment on UO-31 renal, 65.7%; in the experiment with TK-10 renal, 92.2%; in the experiment on ACHN renal, 96.2%. Further, the growth is 92.8% in the experiment on CAKI-1 renal, 89.8% with A498 renal, 38.7% with CCRF-CEM leukemia and 79.1% with MOLT-4 leukemia.
`N#CCc1ccc([N+](=O)[O-])cc1`: the growth was 107% in the experiment with SK-MEL-2 melanoma; 97.8% in the experiment with EKVX NSCLC; 101% with SN12C renal; 72.1% with UO-31 renal; 107% with TK-10 renal; 103% in the experiment on ACHN renal. Also, the growth with CAKI-1 renal is 93%; in the experiment on A498 renal it was 90.7%; in the experiment on CCRF-CEM leukemia it was 100%; in the experiment with MOLT-4 leukemia, 74.2%.
In the case of `CCN(CC)C(=O)/C=C(/C)c1ccccc1`, the growth in the experiment with SK-MEL-2 melanoma is 113%; with EKVX NSCLC, 107%; in the experiment with SN12C renal it was 104%; with UO-31 renal it was 102%; with TK-10 renal, 107%; in the experiment on ACHN renal, 110%. Moreover, the growth in the experiment with CAKI-1 renal is 100%; in the experiment on A498 renal it was 86.6%; in the experiment with CCRF-CEM leukemia, 100%; with MOLT-4 leukemia, 114%.
Regarding `CCOC(=O)Nc1nn[nH]n1`, the growth is 109% with SK-MEL-2 melanoma; 112% with EKVX NSCLC; 103% in the experiment with SN12C renal; 96.6% in the experiment on UO-31 renal; 114% with TK-10 renal; 100% in the experiment with ACHN renal. Moreover, the growth in the experiment on CAKI-1 renal is 113%; in the experiment on A498 renal it was 83.8%; in the experiment with CCRF-CEM leukemia, 95%; in the experiment on MOLT-4 leukemia it was 98.4%.
Turning to `CCCCNC1(C#N)CCN(Cc2ccccc2)CC1`, the growth is 102% with SK-MEL-2 melanoma; 95.5% with EKVX NSCLC; 104% in the experiment with SN12C renal; 81.1% with UO-31 renal; 105% with TK-10 renal; 106% in the experiment with ACHN renal. Besides, the growth in the experiment on CAKI-1 renal was 76.1%; in the experiment on A498 renal it was 78.5%; in the experiment with CCRF-CEM leukemia, 102%; in the experiment on MOLT-4 leukemia it was 152%.
Turning to `Nc1ncnc2c1nc(N)n2C1OC(CO)C(O)C1O` (stereo not given), the growth in the experiment with SK-MEL-2 melanoma was -11.6% (active); with EKVX NSCLC, -33.2% (active); in the experiment on SN12C renal, -22.8% (active); with UO-31 renal, -53.9% (active); with TK-10 renal, -14.2% (active); with ACHN renal, 2.76% (active). Further, the growth in the experiment on CAKI-1 renal was -28.6% (active); in the experiment with A498 renal, -80.3% (active); with CCRF-CEM leukemia, 1.73% (active); with MOLT-4 leukemia, 1.73% (active).

For the origin of these results see PubChem BioAssay (NCI).
